Cl transport mod: KCC2 (human) Cl- transport modulation; AID 1456; hit rate 2.2% among 190,000; Q9H2X9; KCC2 cells, thallium flux FluoZin-2 fluorescence; B-score of Tl+ flux slope (higher = more flux/activation; lower = inhibition) at 10 µM;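 active = thallium flux slope and its plate-corrected score both differing from the plate sample mean at a set confidence after two filtering rounds, in either direction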;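 also: slope of fluorescence scaled to starting intensity during 10 to 20 s after thallium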
Target sequence (Q9H2X9 whole entry, looked up): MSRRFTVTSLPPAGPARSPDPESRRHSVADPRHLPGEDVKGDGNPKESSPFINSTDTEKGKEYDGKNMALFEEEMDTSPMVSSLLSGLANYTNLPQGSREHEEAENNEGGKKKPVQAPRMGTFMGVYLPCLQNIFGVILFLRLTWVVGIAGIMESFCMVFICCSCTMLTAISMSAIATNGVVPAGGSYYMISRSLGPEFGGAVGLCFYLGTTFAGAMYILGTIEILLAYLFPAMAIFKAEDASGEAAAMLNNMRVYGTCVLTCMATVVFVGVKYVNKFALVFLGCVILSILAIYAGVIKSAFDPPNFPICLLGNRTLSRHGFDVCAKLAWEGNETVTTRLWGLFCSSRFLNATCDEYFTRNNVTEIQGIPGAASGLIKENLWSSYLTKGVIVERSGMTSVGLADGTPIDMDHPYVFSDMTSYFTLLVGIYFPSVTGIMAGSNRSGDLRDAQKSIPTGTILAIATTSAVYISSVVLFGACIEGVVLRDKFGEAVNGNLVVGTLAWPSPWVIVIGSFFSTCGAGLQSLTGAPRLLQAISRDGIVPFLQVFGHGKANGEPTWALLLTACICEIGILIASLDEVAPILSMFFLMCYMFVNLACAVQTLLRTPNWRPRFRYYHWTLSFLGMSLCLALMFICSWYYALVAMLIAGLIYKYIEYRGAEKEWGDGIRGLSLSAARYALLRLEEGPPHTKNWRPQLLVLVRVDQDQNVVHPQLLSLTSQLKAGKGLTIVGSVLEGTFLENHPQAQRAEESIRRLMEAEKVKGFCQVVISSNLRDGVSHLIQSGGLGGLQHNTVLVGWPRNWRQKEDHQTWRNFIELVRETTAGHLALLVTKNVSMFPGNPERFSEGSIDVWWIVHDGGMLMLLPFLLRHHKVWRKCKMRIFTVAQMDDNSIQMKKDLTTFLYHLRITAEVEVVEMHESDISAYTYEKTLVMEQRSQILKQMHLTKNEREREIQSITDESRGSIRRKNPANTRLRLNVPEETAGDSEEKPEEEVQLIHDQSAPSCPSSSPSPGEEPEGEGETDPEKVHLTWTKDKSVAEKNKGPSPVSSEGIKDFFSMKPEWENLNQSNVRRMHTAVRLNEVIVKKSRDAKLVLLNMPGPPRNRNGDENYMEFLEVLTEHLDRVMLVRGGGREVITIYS
Efflux pump mplx: blocks antifungal efflux pumps in multiplex yeast assay. S. cerevisiae Candida pump triplex, Nile Red efflux. inhibition, % at 10 µM. hit rate 0.44% among 330,000. AID 485275;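 active = plate passing quality check with inhibition over a set limit, or well fluorescence over plate mean plus 4 SD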;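 also: Nile Red retained in pooled yeast measured as flow cytometry median fluorescence; higher means more Nile Red kept so more efflux inhibition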
Calb FLC: affects C. albicans growth with fluconazole; C. albicans CaCi-2 (fluconazole-resistant clinical isolate) + fluconazole, Alamar Blue growth, 48 h; growth inhibition, % (concentration not given with the values); hit rate 0.57% among 300,000; AID 1979;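 active = growth inhibition above about 58% in most replicates, limit read from the data, passing the limit was not always enough; inconclusive = exactly half the replicates above a set limit; inactive = most replicates below a set limit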;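 also: all wells also contain fluconazole at 8 µg/ml as a sub-toxic cotreatment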
H9c2 protect: protects H9c2 cardiomyocytes from peroxide injury | H2O2 injury protection, ATPLite, 2 h | protection from H2O2 cell death, % at 20 µM | hit rate 0.63% among 360,000 | AID 588492;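 active = compounds giving at least 50% protection of heart cells from peroxide-induced death in the single-dose screen, raw or plate-pattern-corrected value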
PHOSPHO1 inh: PHOSPHO1 (human) inhibition; Q8TCT1; recombinant PHOSPHO1, absorbance phosphatase assay; inhibition, % at 13.3 µM; hit rate 1.1% among 290,000; AID 1565; in the data active = inhibition above about 60%
Numbers stand for hits; – = inactive; ? = inconclusive; · = no result shown. The list is not random: actives were taken first. Their share in the collection is about 3.3%.

SMILES	Cl transport mod	Efflux pump mplx	Calb FLC	H9c2 protect	PHOSPHO1 inh
Cn1c(SCC(=O)N2CCOCC2)nnc1-c1cccc(NC(=O)c2ccccc2)c1	–	–	–	–	92
Cn1c(=O)c(C(=S)NC(=O)C2CC2)c(N)n(Cc2ccccc2)c1=O	10.5	–	–	·	–
C[C@H](O)[C@@H]1CN2CCc3c([nH]c4ccc(-c5ccc6c(c5)OCO6)cc34)[C@@H]2C[C@@H]1N(C)C(=O)Nc1ccc(F)cc1	·	·	·	–	·
Cc1ccc(NC(=O)C(C)Sc2nnc3ccccn23)cc1 (centres undefined)	·	–	·	–	·
CC(=O)c1c(C)[nH]c(C(=O)CSc2nnc(-c3ccco3)n2Cc2ccccc2)c1C	·	–	–	–	62
O=C(CSc1nnc(-c2cccnc2)n1Cc1ccco1)c1ccc2ccccc2c1	–	–	–	–	70
Cc1ccccc1CSc1nnc(-c2cccs2)n1Cc1ccco1	–	–	–	–	–
O=C(NC1CCCCC1)c1ccc(S(=O)(=O)c2ccccc2)cc1	–	–	–	–	–
Cc1ccc(Cc2nnc(SCC(=O)Nc3ccccc3)n(N)c2=O)cc1	·	–	–	–	·
O=C(O)c1ccccc1OCCN1CCCC1=O	·	–	–	–	–
COC(=O)c1ccc(N2C(=O)CC(Sc3n[nH]c(C)n3)C2=O)cc1 (centres undefined)	–	–	–	–	85
CC(=O)c1c(N2CCCC2)[nH]c(-c2ccccc2)nc1=S	33.1	–	–	–	–
O=C(COc1ccc(Cl)cc1)NC1CCSC1=O (centres undefined)	·	–	102	–	–
O=c1c2ccccc2nc(SCc2cn3ccsc3n2)n1-c1ccccc1	·	–	–	–	–
CN(C)CCN=Cc1c(O)n(Cc2ccccc2)c(=O)c2ccccc12	–	–	–	–	–
C=CCn1c(-c2ccccc2)c[nH]c1=S	–	–	–	–	79
COc1cc(/C=C2\CC/C(=C\c3cc(OC)c(OC)c(OC)c3)C2=O)cc(OC)c1OC	–	–	–	–	–
CCCn1nnc(NC(=S)NC(=O)CC)n1	–	–	–	–	60
CCn1c(-c2cccnc2)n[nH]c1=S	–	–	–	–	–
Cc1cc(NC(=O)COC(=O)C2CCN(S(=O)(=O)c3ccccc3)CC2)c([N+](=O)[O-])cc1C	·	–	–	–	–
Cc1cccc(-n2c(SCc3cc(=O)n4ccsc4n3)nc3ccccc3c2=O)c1	–	–	–	67	–
CCC1CCCCN1C(=S)NC(=O)c1cc(Br)ccc1Cl (centres undefined)	·	–	·	–	·
CCCCCC1CCC(c2n[nH]c(=S)n2C)CC1 (centres undefined)	–	–	99	–	–
CCOc1ccc(NC(=O)CSc2nnc(C3CC3)n2C)cc1S(=O)(=O)N1CCCCC1	·	–	·	–	·
NC(=S)n1[nH]c(-c2ccc([N+](=O)[O-])cc2)c(N=Nc2ccc(O)cc2)c1=O	·	–	–	–	–
SMILES	Cl transport mod	Efflux pump mplx	Calb FLC	H9c2 protect	PHOSPHO1 inh
COc1ccc(Cl)cc1NC(=O)C/C(C)=N/NC(=O)COc1ccc(C)cc1	·	–	–	–	–
CCOC(=O)c1cc(C)n(Cc2ccccc2)c1C	–	–	–	–	–
Cc1cccc(NC(=O)CSc2ncnc3nc[nH]c23)c1C	·	–	–	–	99.1
CC[C@@]1(C(=O)OC)N[C@H](CN(C)C(=O)COC)[C@@H]2C(=O)N(C)C(=O)[C@@H]21	·	–	·	–	·
COc1ccc(OC)c(S(=O)(=O)N2CCC(NC(=O)c3ccccc3)CC2)c1	·	–	–	–	–
Cc1nc2ccccc2c(=O)n1/N=C/c1ccc2ccccc2c1O	–	–	–	57	–
O=C(/C=C/c1ccc(NC(=O)c2ccccc2-c2ccccc2C(=O)O)cc1)c1ccccc1	·	–	98	–	–
COc1ccc2cc(C(=O)C3CCCN(C(=O)Cc4c(C)noc4C)C3)ccc2c1 (centres undefined)	·	–	–	–	–
c1ccc(-c2nnc(-c3ccco3)n2-c2ccccc2)cc1	–	–	–	–	–
Cc1[nH]c2ccccc2c1/C=N/Nc1nc(Nc2ccccc2)nc(N2CCOCC2)n1	–	–	–	60	–
Nc1cc(-c2ccc(OC(F)(F)F)cc2)nn1-c1ccc(Cl)c(Cl)c1	·	–	–	–	–
Cc1sc2nc(CN3CCN(c4ccc(O)cc4)CC3)[nH]c(=O)c2c1C	–	–	–	–	–
COc1cc(C(O)c2nc(-c3cccc4cccnc34)cs2)ccc1F (centres undefined)	·	·	·	–	·
COc1cccc(C(=O)NNC(=O)c2ccc3ccccc3c2O)c1	·	–	102.1	–	·
COc1ccc(N2CCN(C(=O)[C@@H]3CCCN3C3=NS(=O)(=O)c4ccccc43)CC2)cc1	·	–	·	–	·
O=C(N/N=C1/C(=O)c2cccc3cccc1c23)c1ccc(Cl)cc1	4.81	–	–	–	–
Nc1ccc(S(=O)(=O)NNC(=O)C(=O)NNc2ccccc2)cc1	–	–	106	–	–
O=C(C1CN(C(=O)c2cc3cc(Cl)ccc3o2)c2ccccc2O1)N1CCCCC1 (centres undefined)	·	–	·	–	·
Cc1ccc(C(=O)NC(=S)NNC(=O)CC#N)cc1	–	–	109	–	–
Cc1noc(/C=C/c2ccccn2)c1[N+](=O)[O-]	·	–	85	–	·
COc1ccc(C(=O)NC(=S)NNC(=O)[C@H]2C[C@@H]2c2ccccc2)cc1OC	–	–	–	–	–
Cc1cc(NS(=O)(=O)c2ccc(NC(=O)COc3ccc(C#N)cc3)cc2)nc(C)n1	·	–	·	–	·
CCCN1C(=O)/C(=C/c2c(N3CCNC(=O)C3CC(=O)OCC)nc3c(C)cccn3c2=O)SC1=S (centres undefined)	–	–	–	63	–
CCOc1cc(S(=O)(=O)NCc2ccccc2)c(OCC)cc1-n1cnnn1	–	–	100	–	·
CCn1c(-c2ccc(-c3ccccc3)cc2)c[nH]c1=S	–	–	–	–	97
SMILES	Cl transport mod	Efflux pump mplx	Calb FLC	H9c2 protect	PHOSPHO1 inh
O=C(CSc1ccc(-c2ccc(Cl)cc2)nn1)NC1CCCC1	·	–	–	–	–
CC[C@]12c3[nH]c4cc(CCC(=O)N(C)C)ccc4c3CCN1C(=O)[C@@H](CC(=O)NCc1ccco1)C[C@@H]2C(=O)N1CCN(C(=O)C2CC2)CC1	·	–	·	–	·
C=CCn1cc(CN2CCC(C(=O)Nc3cccc(-c4cccc(Cl)c4)c3)CC2)c(C)n1	·	–	–	–	–
CCn1ncc2c1C(=O)NC1c3ccccc3C(=O)N21 (centres undefined)	·	–	–	59	–
CCOC(=O)C1=C(COC(=O)c2ccc3ccccc3c2O)NC(=O)NC1C (centres undefined)	·	–	·	–	·
CCN(CC)S(=O)(=O)c1ccc2oc(C(=O)NCC3COc4ccccc4O3)c(C)c2c1 (centres undefined)	–	–	–	54	–
COCCN(C(=O)Cc1cccs1)C(C(=O)NC1CCCC1)c1cc(OC)c(OC)c(OC)c1 (centres undefined)	–	–	–	–	62
CC(C)c1nc(SCC(=O)Nc2cccc3ccccc23)n[nH]1	·	–	·	–	·
CSC(=S)N/N=C(\C)c1ccc(Br)cc1	83.8	–	–	–	–
COc1ccc(C(=O)NC(=S)Nc2ccccc2N2CCCCC2)cc1[N+](=O)[O-]	–	–	–	–	–
C/C(=N\OCC(=O)NC(C)C)c1cccs1	–	–	–	–	–
Oc1ccc(/C=N/N(c2ccccc2)c2ccccc2)c(O)c1O	·	–	113	–	–
Cc1ccc(N2C(=O)CS/C2=C(\C(Cl)=C(Cl)Cl)[N+](=O)[O-])cc1	–	–	–	69.4	79.9
